Assay results published in article PMC7862700, “An all-to-all approach to the identification of sequence-specific readers for epigenetic DNA modifications on cytosine”.

Assays:
Experiment in all cases: DAPPL (digital affinity profiling via proximity ligation, sequencing); 10 mM Tris-HCl pH 7.5, 50 mM NaCl, 1 mM DTT, 4% glycerol, room temperature, 30 min; GST-TFs on glutathione beads, 16-mer random dsDNA library, 0.1% formaldehyde crosslink after washing; high values mean tight binding
Settings in all cases: protein: recombinant; tags: N-terminal GST; dsDNA, one strand shown
FLI1 = target: T1, FLI1 (Homo sapiens, UniProt Q01543 1-452)
T1 sequence: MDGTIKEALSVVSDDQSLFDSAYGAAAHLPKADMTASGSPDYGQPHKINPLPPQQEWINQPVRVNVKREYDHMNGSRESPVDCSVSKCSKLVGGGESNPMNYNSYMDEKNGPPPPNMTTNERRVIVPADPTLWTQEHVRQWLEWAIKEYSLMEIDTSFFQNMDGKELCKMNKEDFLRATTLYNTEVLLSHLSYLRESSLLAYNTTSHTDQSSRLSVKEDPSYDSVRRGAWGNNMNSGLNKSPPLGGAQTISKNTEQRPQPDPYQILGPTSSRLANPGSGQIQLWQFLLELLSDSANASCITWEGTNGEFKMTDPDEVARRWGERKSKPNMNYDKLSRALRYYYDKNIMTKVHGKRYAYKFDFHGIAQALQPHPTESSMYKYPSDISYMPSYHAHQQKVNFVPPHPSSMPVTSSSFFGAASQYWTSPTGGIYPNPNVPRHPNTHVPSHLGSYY
How it was run: (§1)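 Sequencing on an Illumina NextSeq500 followed washing, crosslinking with 0.1% formaldehyde, proximity ligation (BsaI/T4 ligase, 1 h, 37 °C) and PCR amplification of pools that had been incubated for 30 min at room temperature with 200 nmole of a random double-stranded 16-mer DNA library in Tris/NaCl/DTT/glycerol buffer. Each pool held DNA-barcoded human transcription factors, expressed in yeast as GST fusions and captured on glutathione beads, plus a tag-only sample. Binding signal is a hexamer's read frequency for a factor divided by its frequency in the tag-only sample.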

ELK1 = target: T2, ELK1 (Homo sapiens, UniProt P19419 1-428)
T2 sequence: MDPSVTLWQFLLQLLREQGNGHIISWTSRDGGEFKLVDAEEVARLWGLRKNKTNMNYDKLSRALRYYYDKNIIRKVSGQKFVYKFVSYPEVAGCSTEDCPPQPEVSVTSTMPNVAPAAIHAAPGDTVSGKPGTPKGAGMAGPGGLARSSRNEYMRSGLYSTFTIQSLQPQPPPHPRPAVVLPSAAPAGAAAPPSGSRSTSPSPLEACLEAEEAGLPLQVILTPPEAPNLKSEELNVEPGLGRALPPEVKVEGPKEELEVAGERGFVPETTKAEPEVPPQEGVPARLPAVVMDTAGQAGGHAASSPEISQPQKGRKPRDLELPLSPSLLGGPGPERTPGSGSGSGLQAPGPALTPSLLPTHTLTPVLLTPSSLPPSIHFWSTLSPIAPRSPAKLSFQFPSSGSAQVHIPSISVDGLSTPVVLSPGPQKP
How it was run: as §1

ELF1 = ELF1 (Homo sapiens, UniProt P32519 1-619)
Chain of ELF1 (P32519 whole entry): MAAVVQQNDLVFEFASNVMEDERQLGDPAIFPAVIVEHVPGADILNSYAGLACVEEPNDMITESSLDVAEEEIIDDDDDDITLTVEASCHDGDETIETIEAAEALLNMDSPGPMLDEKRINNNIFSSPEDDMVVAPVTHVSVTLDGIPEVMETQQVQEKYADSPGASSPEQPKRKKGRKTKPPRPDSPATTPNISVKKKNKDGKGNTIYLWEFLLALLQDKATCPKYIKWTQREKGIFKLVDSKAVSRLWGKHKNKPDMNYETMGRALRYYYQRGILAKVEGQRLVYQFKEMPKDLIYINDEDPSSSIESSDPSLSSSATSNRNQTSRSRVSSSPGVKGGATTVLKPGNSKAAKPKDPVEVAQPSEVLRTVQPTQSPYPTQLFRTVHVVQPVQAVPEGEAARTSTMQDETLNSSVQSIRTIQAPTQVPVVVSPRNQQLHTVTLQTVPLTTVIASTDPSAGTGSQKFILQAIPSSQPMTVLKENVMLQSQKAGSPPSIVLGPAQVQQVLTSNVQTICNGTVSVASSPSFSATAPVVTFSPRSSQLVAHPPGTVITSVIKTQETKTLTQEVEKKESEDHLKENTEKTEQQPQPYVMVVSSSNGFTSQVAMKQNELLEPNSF
How it was run: as §1

EHF = target: T3, EHF (Homo sapiens, UniProt Q9NZC4 1-300)
T3 sequence: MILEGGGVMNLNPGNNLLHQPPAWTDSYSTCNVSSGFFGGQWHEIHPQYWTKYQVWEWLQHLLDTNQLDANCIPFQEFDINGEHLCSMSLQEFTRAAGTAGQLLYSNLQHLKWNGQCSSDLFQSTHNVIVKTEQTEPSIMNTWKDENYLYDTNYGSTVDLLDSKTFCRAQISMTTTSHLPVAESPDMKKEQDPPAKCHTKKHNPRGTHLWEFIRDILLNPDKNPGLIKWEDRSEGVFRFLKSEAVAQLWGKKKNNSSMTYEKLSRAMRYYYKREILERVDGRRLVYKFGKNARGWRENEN
How it was run: as §1

ELK4 = target: T4, ELK4 (Homo sapiens, UniProt P28324-2 1-405)
T4 sequence: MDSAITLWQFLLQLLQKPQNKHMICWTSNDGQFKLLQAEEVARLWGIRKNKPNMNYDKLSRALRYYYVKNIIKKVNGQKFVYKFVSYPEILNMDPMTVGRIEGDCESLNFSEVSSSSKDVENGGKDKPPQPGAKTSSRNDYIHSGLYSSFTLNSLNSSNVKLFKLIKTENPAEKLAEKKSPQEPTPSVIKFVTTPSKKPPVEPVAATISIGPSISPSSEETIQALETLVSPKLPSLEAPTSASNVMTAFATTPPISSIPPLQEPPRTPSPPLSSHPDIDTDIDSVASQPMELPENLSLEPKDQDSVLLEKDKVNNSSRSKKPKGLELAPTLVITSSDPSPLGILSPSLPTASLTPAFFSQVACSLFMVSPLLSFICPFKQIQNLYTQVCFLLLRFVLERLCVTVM
How it was run: as §1

ETV2 = target: T5, ETV2 (Homo sapiens, UniProt O00321 1-342)
T5 sequence: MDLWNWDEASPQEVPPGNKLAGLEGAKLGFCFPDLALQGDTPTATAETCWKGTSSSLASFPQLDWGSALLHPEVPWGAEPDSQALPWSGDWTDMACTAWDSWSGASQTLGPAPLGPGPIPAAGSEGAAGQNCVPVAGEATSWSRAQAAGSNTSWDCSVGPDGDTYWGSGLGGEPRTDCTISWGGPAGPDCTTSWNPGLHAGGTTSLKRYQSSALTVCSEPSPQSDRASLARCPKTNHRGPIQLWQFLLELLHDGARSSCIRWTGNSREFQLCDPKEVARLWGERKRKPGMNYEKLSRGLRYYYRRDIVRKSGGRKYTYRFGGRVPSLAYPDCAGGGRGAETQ
How it was run: as §1

ELF3 = target: T6, ELF3 (Homo sapiens, UniProt P78545 1-371)
T6 sequence: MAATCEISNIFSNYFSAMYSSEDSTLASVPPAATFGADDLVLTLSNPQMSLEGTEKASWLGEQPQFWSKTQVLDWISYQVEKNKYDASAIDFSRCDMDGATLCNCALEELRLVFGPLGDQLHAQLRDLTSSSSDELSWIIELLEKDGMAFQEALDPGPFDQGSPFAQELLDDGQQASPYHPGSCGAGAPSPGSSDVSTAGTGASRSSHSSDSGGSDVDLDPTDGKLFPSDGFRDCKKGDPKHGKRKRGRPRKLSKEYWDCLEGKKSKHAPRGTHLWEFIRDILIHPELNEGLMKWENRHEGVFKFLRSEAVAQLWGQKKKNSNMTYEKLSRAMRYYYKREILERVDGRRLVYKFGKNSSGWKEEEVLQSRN
How it was run: as §1

SPDEF = target: T7, SPDEF (Homo sapiens, UniProt O95238 1-335)
T7 sequence: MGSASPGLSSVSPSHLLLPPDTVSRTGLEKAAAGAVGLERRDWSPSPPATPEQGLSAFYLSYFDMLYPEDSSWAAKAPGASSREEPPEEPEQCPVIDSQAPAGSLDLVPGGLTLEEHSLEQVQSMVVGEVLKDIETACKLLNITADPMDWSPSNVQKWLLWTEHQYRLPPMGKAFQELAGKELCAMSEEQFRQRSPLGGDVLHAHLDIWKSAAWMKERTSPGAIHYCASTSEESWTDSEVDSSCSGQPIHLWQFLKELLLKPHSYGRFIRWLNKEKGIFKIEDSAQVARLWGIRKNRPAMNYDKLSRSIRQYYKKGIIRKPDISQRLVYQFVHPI
How it was run: as §1

ETV7 = target: T8, ETV7 (Homo sapiens, UniProt Q9Y603 1-341)
T8 sequence: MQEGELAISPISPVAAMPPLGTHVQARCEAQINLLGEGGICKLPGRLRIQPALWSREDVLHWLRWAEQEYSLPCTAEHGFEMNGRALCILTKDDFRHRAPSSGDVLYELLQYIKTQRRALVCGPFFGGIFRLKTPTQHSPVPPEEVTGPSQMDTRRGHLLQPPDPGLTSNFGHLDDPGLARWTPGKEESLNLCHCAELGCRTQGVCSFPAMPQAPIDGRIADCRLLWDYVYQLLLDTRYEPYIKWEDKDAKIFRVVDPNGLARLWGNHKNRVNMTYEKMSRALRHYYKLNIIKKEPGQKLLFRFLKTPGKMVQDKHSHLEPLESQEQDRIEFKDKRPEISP
How it was run: as §1

GCCGTC
binding signal (FLI1): 1.04 fold enrichment (6-mer frequency, TF over GST control) | binding signal (ELK1): 1.03 fold enrichment (6-mer frequency, TF over GST control) | binding signal (ELF1): 1.02 fold enrichment (6-mer frequency, TF over GST control) | binding signal (EHF): 1.1 fold enrichment (6-mer frequency, TF over GST control) | binding signal (ELK4): 1.1 fold enrichment (6-mer frequency, TF over GST control) | binding signal (ETV2): 1.03 fold enrichment (6-mer frequency, TF over GST control) | binding signal (ELF3): 1.17 fold enrichment (6-mer frequency, TF over GST control) | binding signal (SPDEF): 1.03 fold enrichment (6-mer frequency, TF over GST control) | binding signal (ETV7): 1.03 fold enrichment (6-mer frequency, TF over GST control)
